Laboratory results reported in the supplement of paper PMC3334620.
In all, about 33,000 sequences were measured (“E-score (-0.5 to 0.5)”: median about -0.043, highest 2% from about 0.37 on). The list comes from a sample in which the highest values are over-represented; it also holds similar and randomly drawn sequences.

These sequences were tested against T1, Upc2 (UniProt Q12151) (assay: PBM E-score (8-mer binding enrichment) (E-score (-0.5 to 0.5)); higher = stronger / more preferred TF binding). Conditions: protein concentration: 200 nM; construct: GST-full length.
T1 sequence: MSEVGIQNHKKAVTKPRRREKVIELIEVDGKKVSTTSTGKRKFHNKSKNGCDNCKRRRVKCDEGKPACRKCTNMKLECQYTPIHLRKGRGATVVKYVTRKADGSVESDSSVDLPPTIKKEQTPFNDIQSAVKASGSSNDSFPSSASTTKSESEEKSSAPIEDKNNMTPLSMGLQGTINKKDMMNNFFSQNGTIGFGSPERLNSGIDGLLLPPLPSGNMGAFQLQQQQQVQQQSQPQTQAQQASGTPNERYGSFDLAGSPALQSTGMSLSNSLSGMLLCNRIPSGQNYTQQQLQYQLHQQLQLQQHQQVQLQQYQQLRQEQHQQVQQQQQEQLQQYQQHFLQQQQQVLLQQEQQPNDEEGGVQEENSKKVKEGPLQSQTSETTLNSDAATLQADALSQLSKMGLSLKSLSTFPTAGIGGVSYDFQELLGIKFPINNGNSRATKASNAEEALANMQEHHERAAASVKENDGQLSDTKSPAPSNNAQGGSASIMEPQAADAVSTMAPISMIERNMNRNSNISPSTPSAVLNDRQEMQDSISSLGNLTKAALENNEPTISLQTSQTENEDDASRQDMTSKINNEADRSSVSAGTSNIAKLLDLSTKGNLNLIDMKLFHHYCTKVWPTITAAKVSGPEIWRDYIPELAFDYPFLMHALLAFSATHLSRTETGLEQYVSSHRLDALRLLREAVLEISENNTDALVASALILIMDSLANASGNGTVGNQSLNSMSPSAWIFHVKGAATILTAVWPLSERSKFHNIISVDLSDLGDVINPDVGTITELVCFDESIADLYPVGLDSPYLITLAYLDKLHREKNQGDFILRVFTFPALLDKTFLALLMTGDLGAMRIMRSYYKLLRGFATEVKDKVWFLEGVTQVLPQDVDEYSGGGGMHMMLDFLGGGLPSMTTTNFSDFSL
Protocol: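 Universal 'all 10-mer' protein binding microarrays (Agilent AMADID 015681) probed with GST-tagged S. cerevisiae TFs (full-length or DBD) made by in vitro transcription/translation (PURExpress), about 100-200 nM. Bound TF was detected with fluorescent anti-GST. Each ungapped 8-mer (which stands for itself and its reverse complement) is scored by the PBM enrichment score (E-score), a modified Wilcoxon-Mann-Whitney statistic from -0.5 to +0.5, computed with the Universal PBM Analysis Suite. Scale: above 0.35 generally sequence-specific binding.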

In order of falling “PBM E-score” value:
1. CCGTATAG  0.485
2. ACTCGTAT  0.483
3. CCGTATAA  0.483
4. CTCGTTCC  0.479
5. CTCGTTCA  0.476
6. CCGTATAC  0.475
7. CGGAACGA  0.468
8. GTCGTTCA  0.467
9. GGGAACGA  0.466
10. GCGTATAC  0.454
11. GCTTCGTA  0.449
12. AGGAACGA  0.449
13. ACGTATAC  0.445
14. GCGTATAA  0.444
15. ATCGTTCA  0.443
16. CCTTCGTA  0.441
17. ACGTATAA  0.437
18. ACGTATAG  0.433
19. ATCGTTCC  0.43
20. ACTTCGTA  0.429
21. CTAAGCGA  0.416
22. CGTACCAC  0.407
23. ACGTATAT  0.404
24. ACGAGAAT  0.396
25. CCGTATGA  0.392
26. CGTACCAA  0.392
27. CGTACCAG  0.39
28. GTAAGCGA  0.388
29. ATCGTTCG  0.384
30. CGTACCTA  0.376
31. ACGAGAAC  0.375
32. CGTACCTC  0.361
33. CCGTATGC  0.356
34. ACGAGAAA  0.349
35. ATAAGCGA  0.347
36. ACGAGACT  0.337
37. CCGTATCC  0.331
38. CCCGTTCC  0.327
39. AGGAACGG  0.322
40. CCGTATCG  0.319
41. GAGTATAC  0.315
42. CTCGTTGA  0.313
43. ATTACGTA  0.309
44. AAGTATAC  0.306
45. CTGTATAC  0.281
46. ACGAGAAG  0.277
47. CGGTATAA  0.267
48. ATGTATAC  0.263
49. GGGTATAC  0.255
50. ACTCGGAT  0.252
51. CGGAACGC  0.243
52. ACGTATGA  0.243
53. CGGTATAG  0.225
54. CGCGTTCC  0.223
55. ACGTATCG  0.22
56. AACGTTCA  0.212
57. AACGTTCG  0.212
58. ACGTATTG  0.209
59. AGGTATAA  0.198
60. GCTTCGCA  0.186
61. CCCCATAC  0.174
62. ACGTTCAT  0.169
63. ACTCGTCT  0.167
64. CCGTTTCA  0.159
65. CTGTATAA  0.156
66. AACGTTCC  0.152
67. ACACGCGT  0.152
68. GGAAGCGA  0.145
69. CTAAGCGC  0.14
70. GTGTATAA  0.138
71. GTAGGAAC  0.13
72. ACAGCGCT  0.128
73. TAGCTAAA  0.119
74. AGCGTTCC  0.117
75. CCGAGAAC  0.117
76. AGGAACGC  0.114
77. ATGCAACG  0.113
78. GAATCTAA  0.111
79. AACCGGTT  0.107
80. ACACTGTA  0.106
81. AAGTATAT  0.104
82. GCTTCGGA  0.102
83. GCGTATTA  0.0994
84. GACGTTCA  0.0943
85. AATCGCAA  0.0942
86. CACGTTCA  0.092
87. ACTTCGTG  0.0872
88. ACGTTGCG  0.0848
89. ATGTATAA  0.0845
90. CGGAACAA  0.0835
91. CCACTGTA  0.0804
92. TCTTGAAA  0.0803
93. AACGCTGA  0.0761
94. AATATACA  0.0677
95. GGGAACAA  0.0652
96. GGCGTTCA  0.0581
97. ACTTCGTC  0.0529
98. TTATACAA  0.0521
99. GGATGGCA  0.0444
100. TGCATGAA  0.0372
101. CGACTTTC  0.0358
102. ATCGTTGG  0.0354
103. TGTACCAA  0.03
104. CCTTCGCA  0.0293
105. ATGACTCA  0.029
106. CCTCTGTA  0.0279
107. CTAAGCTA  0.015
108. ATCAAAAC  0.0147
109. GGTGTGGA  0.00988
110. CCTTCGTC  0.00619
111. GCTGTGTA  0.00184
112. CTGGGTAA  -0.00044
113. AAATGGCG  -0.0033
114. ATCGATCC  -0.00332
115. GTTGTCAA  -0.00594
116. ATCGAAGC  -0.00965
117. AAGACTTG  -0.00965
118. CATATACC  -0.0116
119. GTACTCTA  -0.0205
120. CCGGAGCA  -0.0221
121. ACTACCAG  -0.0238
122. TGCTAGCA  -0.0249
123. TTGCCCAA  -0.0249
124. CAGAATTC  -0.03
125. AGCGTTCA  -0.0376
126. CAGCCTCA  -0.0411
127. GAGGTCGC  -0.042
128. ACAAGCTC  -0.0437
129. CATACCAG  -0.0446
130. CAGTAACA  -0.0459
131. CATCCACA  -0.0464
132. ACTATGAA  -0.0506
133. AGGTATAT  -0.0562
134. CCTAAGGA  -0.0656
135. AGCTAATC  -0.0679
136. AATTGAGC  -0.0691
137. GGAACTGA  -0.0729
138. AGTACCAA  -0.0772
139. AGTACCAC  -0.0837
140. AATGCAGA  -0.0923
141. CCTGCCAA  -0.0976
142. GATCAATC  -0.104
143. GCTGCAAC  -0.107
144. AGTACCTA  -0.109
145. CTCTGTCC  -0.116
146. GACCAATC  -0.117
147. ACTCTAGC  -0.12
148. CTCTTCGC  -0.12
149. CTAGTGAA  -0.126
150. AGTACCAG  -0.134
151. GCCTCCCC  -0.149
152. GGGAACCA  -0.165
153. CTATTGAC  -0.166
154. AGAGGGTG  -0.171
155. GGTACCAC  -0.18
156. CCAAGTGG  -0.186
157. AGATATGC  -0.186
158. TCATCAGA  -0.187
159. CCTAGTGC  -0.199
160. CGTCATGC  -0.202
161. CCGTGGCC  -0.206
162. AGAGTGCC  -0.209
163. GGCAGTTA  -0.21
164. GTCCACAA  -0.215
165. AGTGCAGC  -0.22
166. CAAGCTTG  -0.233
167. CCATCGAC  -0.247
168. ATGGGAGA  -0.251
169. CCGCAGCA  -0.267
170. CTCTCAAG  -0.308
171. CCCTATCA  -0.325
172. ACCCCTGC  -0.412
